Experimental data reported in PubChem BioAssay.
For some of these results: Entries with a potency or affinity are not part of this list. Calls of active or inactive are those of the source.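 The calls were made as follows, unless noted: active = fluorescence ratio normalized to control raised more than 50% in primary screen plus both repeat runs; inactive = the rest.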

Key:
[1] = tested on: TRPC4 beta (transient receptor potential cation channel C4), mouse; assay: TRPC4 cation channel opening, retest – cell-based, Fluo4 calcium, HEK293 TRPC4beta/mu-opioid, duplicates, 10 µM, confirmation (AID 2426); details: Fluo4 calcium fluorescence, at 10 µM; active compounds read high
[2] = tested on: transient receptor potential cation channel C4 beta (TRPC4), mouse; assay: TRPC4 cation channel opening, second retest – cell-based, second round, Fluo4, HEK293 TRPC4beta/mu-opioid, 1 µM, confirmation (AID 2461;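 active = primary screen active and over 50% activation in each of two duplicate runs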); details: Fluo4 calcium fluorescence, at 1 µM; active compounds read high
[3] = tested on: TRPC4 (transient receptor potential cation channel C4 beta), mouse; assay: potentiation of DAMGO EC20 TRPC4 response – cell-based, second round, Fluo-4, HEK293 TRPC4beta/mu-opioid, 1 µM, confirmation (AID 2554;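 active = primary screen hit whose fluorescence ratio, in both repeats, exceeds the weak agonist control mean by 3 SD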); details: DAMGO EC20, Fluo-4 calcium flux, at 1 µM; active compounds read high
[4] = tested on: TRPC4 beta (transient receptor potential cation channel C4), mouse; assay: potentiation of DAMGO EC20 TRPC4 response – cell-based, Fluo-4, HEK293 TRPC4beta/mu-opioid, confirmation (AID 2555;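 active = primary screen hit whose calcium fluorescence ratio, in both repeats, exceeds the weak agonist control mean by 3 SD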); details: DAMGO EC20, Fluo-4 calcium flux, at 10 µM; active compounds read high
[5] = biological target: Short transient receptor potential channel 4 (Mus musculus) (UniProt Q9QUQ5); assay: blockers of DAMGO-evoked TRPC4 calcium flux – cell-based, Fluo4, HEK293 TRPC4beta/mu-opioid, confirmation (AID 2636;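 active = calcium signal cut by more than 3 SD below the full-agonist control yet still positive, in both repeats and the earlier primary screen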); details: at 10 µM; active compounds read high
Sequence of Short transient receptor potential channel 4 (Mus musculus) (Q9QUQ5 whole entry, looked up): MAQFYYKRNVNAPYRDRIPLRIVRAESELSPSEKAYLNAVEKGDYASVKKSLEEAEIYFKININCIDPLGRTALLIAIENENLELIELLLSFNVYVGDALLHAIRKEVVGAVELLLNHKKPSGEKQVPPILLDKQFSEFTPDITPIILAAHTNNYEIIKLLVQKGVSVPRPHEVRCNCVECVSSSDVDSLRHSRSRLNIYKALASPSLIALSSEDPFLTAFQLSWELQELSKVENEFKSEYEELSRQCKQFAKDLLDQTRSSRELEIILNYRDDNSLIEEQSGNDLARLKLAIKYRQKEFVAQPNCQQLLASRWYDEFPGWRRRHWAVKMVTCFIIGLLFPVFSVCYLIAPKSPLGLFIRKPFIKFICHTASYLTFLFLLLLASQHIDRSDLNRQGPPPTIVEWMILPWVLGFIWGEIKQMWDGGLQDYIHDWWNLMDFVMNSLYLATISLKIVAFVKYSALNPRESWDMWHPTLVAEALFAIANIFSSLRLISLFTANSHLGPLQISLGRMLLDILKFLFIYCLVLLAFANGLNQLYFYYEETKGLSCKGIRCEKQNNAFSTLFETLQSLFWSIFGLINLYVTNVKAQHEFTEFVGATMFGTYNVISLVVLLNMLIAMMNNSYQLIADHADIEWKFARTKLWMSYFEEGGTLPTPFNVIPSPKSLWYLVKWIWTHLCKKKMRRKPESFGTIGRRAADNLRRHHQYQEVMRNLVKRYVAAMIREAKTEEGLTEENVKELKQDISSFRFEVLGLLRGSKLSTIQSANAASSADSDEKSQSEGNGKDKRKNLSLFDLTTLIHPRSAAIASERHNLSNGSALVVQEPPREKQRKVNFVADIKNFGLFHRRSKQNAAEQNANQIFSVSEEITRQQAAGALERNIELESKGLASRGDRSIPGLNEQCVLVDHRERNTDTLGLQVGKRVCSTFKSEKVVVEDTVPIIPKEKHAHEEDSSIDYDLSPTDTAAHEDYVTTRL

[6] = biological target: Short transient receptor potential channel 4 (Mus musculus) (UniProt Q9QUQ5); assay: blockers of DAMGO-evoked TRPC4 calcium flux – cell-based, second round, Fluo4, HEK293 TRPC4beta/mu-opioid, 1 µM, confirmation (AID 2637;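 active = calcium signal ratio cut to more than 3 SD under the fully stimulated control mean yet still positive, in both repeats and the primary screen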); details: at 1 µM; active compounds read high
[7] = biological target: Short transient receptor potential channel 4 (Mus musculus) (UniProt Q9QUQ5); assay: calcium entry via TRPC4 opening agents – cell-based, HEK293 TRPC4/mu-opioid, Fluo-4 calcium, dose response (AID 434937;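 active = primary screen activator hit with a dose response curve and TRPC4 channel activation at any tested dose; inactive = no activation, no dose response, or not a primary hit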)
[8] = biological target: Short transient receptor potential channel 4 (Mus musculus) (UniProt Q9QUQ5); assay: potentiation of DAMGO-evoked TRPC4 calcium signal – cell-based, HEK293 TRPC4/mu-opioid, Fluo-4 calcium, EC20 DAMGO, dose response (AID 434941;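 active = earlier screen potentiator hit that boosts the TRPC4 ion channel at some dose, with a dose response; inactive = no potentiation, no dose response, or not a prior hit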;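 also: calcium entry triggered by an EC20 dose of DAMGO at the co-expressed mu-opioid receptor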)
[9] = biological target: Short transient receptor potential channel 4 (Mus musculus) (UniProt Q9QUQ5); assay: block of DAMGO-driven TRPC4 calcium entry – cell-based, HEK293 TRPC4/mu-opioid, Fluo-4 calcium, dose response (AID 434942;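 active = primary screen inhibitor hit that blocks the TRPC4 channel at some tested dose, yielding a dose curve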)
[10] = biological target: Short transient receptor potential channel 6 (Mus musculus) (UniProt Q61143); assay: TRPC6 blockade by TRPC4 inhibitor hits – cell-based, HEK293, membrane potential dye, duplicate, selectivity assay for TRPC4 inhibitor project, confirmation (AID 434948;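 active = active in primary screen and both duplicates, each dropping signal beyond three positive-control SD with fluorescence still positive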); details: HEK293 TRPC6, membrane potential dye fluorescence, at 10 µM, stimulated with maximal-effect acetylcholine; active compounds read high
Sequence of Short transient receptor potential channel 6 (Mus musculus) (Q61143 whole entry, looked up): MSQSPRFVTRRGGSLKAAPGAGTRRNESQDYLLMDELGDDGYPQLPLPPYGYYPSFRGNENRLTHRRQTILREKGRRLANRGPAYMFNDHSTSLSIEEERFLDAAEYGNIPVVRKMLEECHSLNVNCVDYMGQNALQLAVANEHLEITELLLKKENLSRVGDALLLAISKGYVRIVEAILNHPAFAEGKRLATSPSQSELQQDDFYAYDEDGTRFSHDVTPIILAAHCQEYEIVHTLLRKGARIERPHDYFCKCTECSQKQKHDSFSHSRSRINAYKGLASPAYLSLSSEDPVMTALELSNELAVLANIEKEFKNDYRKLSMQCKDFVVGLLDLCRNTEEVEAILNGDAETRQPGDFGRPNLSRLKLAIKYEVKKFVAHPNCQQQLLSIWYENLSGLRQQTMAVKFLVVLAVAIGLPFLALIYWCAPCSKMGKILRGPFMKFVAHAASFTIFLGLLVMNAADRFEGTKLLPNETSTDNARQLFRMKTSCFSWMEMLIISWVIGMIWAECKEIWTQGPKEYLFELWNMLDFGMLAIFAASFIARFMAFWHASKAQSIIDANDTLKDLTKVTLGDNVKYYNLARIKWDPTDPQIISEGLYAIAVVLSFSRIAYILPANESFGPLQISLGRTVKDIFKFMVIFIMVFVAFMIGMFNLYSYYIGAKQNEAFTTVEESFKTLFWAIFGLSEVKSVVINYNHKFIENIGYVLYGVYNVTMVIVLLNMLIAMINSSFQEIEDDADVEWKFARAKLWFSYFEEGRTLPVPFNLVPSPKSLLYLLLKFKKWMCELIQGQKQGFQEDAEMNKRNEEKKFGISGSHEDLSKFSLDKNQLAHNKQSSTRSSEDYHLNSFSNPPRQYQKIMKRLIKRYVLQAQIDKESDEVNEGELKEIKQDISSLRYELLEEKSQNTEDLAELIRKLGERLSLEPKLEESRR

[11] = biological target: Short transient receptor potential channel 6 (Mus musculus) (UniProt Q61143); assay: TRPC6 opening by TRPC4 activator hits – cell-based, HEK293, membrane potential dye, duplicate, selectivity assay for TRPC4 activator project, confirmation (AID 434950;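 active = membrane potential signal rise above negative control mean plus 3 SD in both duplicates, also active in the earlier TRPC4 screen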); details: HEK293 TRPC6, membrane potential fluorescence, at 10 µM; activation: active compounds read high; outcome: activation
[12] = biological target: Short transient receptor potential channel 6 (Mus musculus) (UniProt Q61143); assay: positive modulators of mouse TRPC6 channel – HEK293 cells, membrane potential dye, duplicate, selectivity assay for TRPC4 potentiator project, confirmation (AID 434952;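 active = compound raising the membrane signal above positive-control mean plus 3 SD in both repeats, and a primary screen hit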); details: HEK293 TRPC6, membrane potential dye fluorescence, at 10 µM, maximal acetylcholine added after compound; active compounds read high
[13] = biological target: Short transient receptor potential channel 4 (Mus musculus) (UniProt Q9QUQ5); assay: calcium flux activators in TRPC4/5HT1a cells, counter-screen for TRPC4 activator project, cell-based, second counter screen, HEK293 TRPC4/5HT1a, Fluo-4 (AID 434977;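 active = calcium signal rise above buffer-control mean plus 5 SD in both duplicates, and also a hit in the primary screen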); details: Fluo-4 calcium flux, at 10 µM; active compounds read high
[14] = serotonin-gated TRPC4 signal block – cell-based, second counter screen, HEK293 TRPC4/5HT1a, Fluo-4, counter-screen for TRPC4 inhibitor project, confirmation (AID 434978;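 active = primary screen active whose calcium signal fell more than 3 SD beyond the full-serotonin control mean in both duplicate plates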;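 also: serotonin given first at submaximal then at maximal dose after compound preincubation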); details: Fluo-4 calcium flux, at 10 µM, serotonin added to trigger calcium flux; active compounds read high
[15] = tested on: TRPC4 (mouse), co-expressed with 5HT1a in HEK293; assay: enhancement of serotonin-evoked TRPC4 response – cell-based, second counter screen, HEK293 TRPC4/5HT1a, Fluo-4, counter-screen for TRPC4 potentiator project, confirmation (AID 434979;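 active = signal rise over 3 SD above mean of control wells given weak agonist, in both repeats and first screen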); details: Fluo-4 calcium flux, at 10 µM, serotonin added at its EC20 dose; active compounds read high
[16] = nonspecific calcium rise without TRPC4 – cell-based, HEK293 mu-opioid receptor line, counter-screen for TRPC4 activator project, confirmation (AID 449723;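 active = hit in primary screen, with calcium signal over 5 SD above buffer well mean in both duplicates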;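 also: counter screen cells carry the mu-opioid receptor alone and lack TRPC4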); details: HEK293 mu-opioid cells, Fluo-4 calcium fluorescence, at 10 µM; active compounds read high
[17] = nonspecific potentiation of DAMGO calcium response – cell-based, HEK293 mu-opioid receptor line, counter-screen for TRPC4 allosteric potentiator project, confirmation (AID 449724;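 active = calcium signal rise more than 3 SD above the low-dose agonist control mean, in both duplicate plates and the primary screen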); details: HEK293 mu-opioid receptor cells, Fluo-4 calcium flux, at 10 µM, compound added before EC20 DAMGO stimulus; active compounds read high
[18] = nonspecific flux increase, KCNQ1-free cells – parental CHO cells, counter-screen for KCNQ1 potentiator project (AID 493006;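 active = duplicate-averaged activation above buffer control mean plus 5 SD of those controls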;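 as to activation: fluorescence ratio of max minus min over baseline after K+ and Tl+ depolarization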); details: parental CHO-K1 cells, FluxOR thallium flux, at 10 µM; active compounds read high
[19] = biological target: Potassium voltage-gated channel subfamily KQT member 1 (Homo sapiens) (UniProt P51787); assay: enhancement of KCNQ1 channel thallium flux – FluxOR thallium flux, CHO cells, duplicates, confirmation (AID 493007;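 active = potentiation averaged over duplicate wells exceeding buffer-only control mean by more than 3 SD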;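 as to outcome: cells depolarized by a potassium plus thallium sulfate stimulus after compound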;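 as to potentiation: 0% = buffer-only wells and 100% = R-L3 activator control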); details: KCNQ1 cell line, FluxOR thallium flux fluorescence, at 10 µM; active compounds read high, % of reference activator effect, buffer zero
Sequence of Potassium voltage-gated channel subfamily KQT member 1 (Homo sapiens) (P51787 whole entry, looked up): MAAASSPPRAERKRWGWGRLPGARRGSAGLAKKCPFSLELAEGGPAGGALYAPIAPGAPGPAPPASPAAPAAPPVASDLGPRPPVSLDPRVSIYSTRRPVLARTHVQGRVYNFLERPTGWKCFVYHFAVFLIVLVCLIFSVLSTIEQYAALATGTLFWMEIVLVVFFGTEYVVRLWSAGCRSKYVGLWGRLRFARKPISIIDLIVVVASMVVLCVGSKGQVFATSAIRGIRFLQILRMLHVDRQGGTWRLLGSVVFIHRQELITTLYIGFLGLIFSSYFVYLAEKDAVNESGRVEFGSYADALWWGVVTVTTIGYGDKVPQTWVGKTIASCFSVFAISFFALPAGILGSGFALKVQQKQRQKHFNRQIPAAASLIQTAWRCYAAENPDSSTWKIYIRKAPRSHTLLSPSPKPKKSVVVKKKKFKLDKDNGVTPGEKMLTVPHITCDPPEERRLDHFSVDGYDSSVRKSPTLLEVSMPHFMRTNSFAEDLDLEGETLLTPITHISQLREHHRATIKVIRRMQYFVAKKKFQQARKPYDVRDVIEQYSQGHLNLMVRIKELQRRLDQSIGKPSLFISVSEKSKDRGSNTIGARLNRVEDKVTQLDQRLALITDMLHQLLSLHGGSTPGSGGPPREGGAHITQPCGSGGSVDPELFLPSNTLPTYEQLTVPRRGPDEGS

[20] = biological target: Potassium voltage-gated channel subfamily KQT member 2 (Rattus norvegicus) (UniProt O88943); assay: KCNQ2 thallium flux enhancement – KCNQ2-CHO-K1 cells, selectivity assay for KCNQ1 potentiator project (AID 493009;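 active = mean duplicate potentiation above the buffer control mean plus 5 SD of buffer wells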;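 also: assay conditions were tuned for KCNQ1 rather than KCNQ2 modulators; signal is max minus min fluorescence divided by baseline after thallium stimulus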); details: FluxOR thallium flux fluorescence, at 10 µM; active compounds read high, scaled: buffer 0, activator control 100
Sequence of Potassium voltage-gated channel subfamily KQT member 2 (Rattus norvegicus) (O88943 whole entry, looked up): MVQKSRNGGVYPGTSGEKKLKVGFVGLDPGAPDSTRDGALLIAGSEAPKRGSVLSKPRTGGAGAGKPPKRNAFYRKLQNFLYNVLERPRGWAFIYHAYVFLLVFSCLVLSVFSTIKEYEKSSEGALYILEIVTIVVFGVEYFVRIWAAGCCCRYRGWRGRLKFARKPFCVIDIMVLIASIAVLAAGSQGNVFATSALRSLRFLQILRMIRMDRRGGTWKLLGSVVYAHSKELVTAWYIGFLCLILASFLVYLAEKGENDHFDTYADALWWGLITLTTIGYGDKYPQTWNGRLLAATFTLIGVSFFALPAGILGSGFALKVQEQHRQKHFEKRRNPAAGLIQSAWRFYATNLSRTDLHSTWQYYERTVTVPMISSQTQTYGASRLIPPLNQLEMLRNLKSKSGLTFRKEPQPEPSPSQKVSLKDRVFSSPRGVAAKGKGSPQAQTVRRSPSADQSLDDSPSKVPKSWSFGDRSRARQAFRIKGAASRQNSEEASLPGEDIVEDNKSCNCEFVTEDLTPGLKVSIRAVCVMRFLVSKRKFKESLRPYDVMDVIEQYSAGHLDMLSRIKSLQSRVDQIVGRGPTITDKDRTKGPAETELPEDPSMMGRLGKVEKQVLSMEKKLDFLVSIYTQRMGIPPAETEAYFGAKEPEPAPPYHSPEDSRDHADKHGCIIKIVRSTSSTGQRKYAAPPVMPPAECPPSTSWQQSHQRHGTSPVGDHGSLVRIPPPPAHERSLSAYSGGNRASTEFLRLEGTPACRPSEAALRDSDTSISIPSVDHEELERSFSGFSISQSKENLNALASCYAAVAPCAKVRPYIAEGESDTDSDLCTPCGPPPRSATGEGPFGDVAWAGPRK

Cn1c(=O)c2c(nc(CN3CCc4ccccc4C3)n2Cc2ccc(F)cc2)n(C)c1=O
inactive: outcome [1] | outcome [2] | outcome [3] | outcome [4] | outcome [5] | outcome [6] | outcome [7] | outcome [8] | outcome [9] | outcome [10] | outcome [11] | outcome [12] | outcome [13] | outcome [14] | outcome [16] | outcome [17]
active: potentiation [15] 59.5%

O=C(O)CCCN1C(=O)/C(=C\c2ccc(-c3nc4ccccc4s3)o2)SC1=S
inactive: outcome [1] | outcome [2] | outcome [3] | outcome [5] | outcome [6] | outcome [7] | outcome [8] | outcome [9] | outcome [10] | outcome [11] | outcome [12] | outcome [13] | outcome [14] | outcome [16] | outcome [17] | outcome [18] | outcome [19] | outcome [20]
active: potentiation [4] 10% | potentiation [15] 22.6%

CN1CCN(S(=O)(=O)c2ccc(Br)c3ccccc23)CC1
inactive: outcome [1] | outcome [2] | outcome [3] | outcome [4] | outcome [5] | outcome [6] | outcome [7] | outcome [8] | outcome [9] | outcome [10] | outcome [11] | outcome [12] | outcome [13] | outcome [14] | outcome [16] | outcome [17]
active: potentiation [15] 26.5%

COc1cc(C2(c3ccc(O)c(OC)c3)C(=O)Nc3c(C)cc(Br)cc32)ccc1O
active: potentiation [4] 22% | potentiation [15] 71.7% | activation [18] 168% | potentiation [19] 36.5%
inactive: outcome [1] | outcome [2] | outcome [3] | outcome [5] | outcome [6] | outcome [7] | outcome [8] | outcome [9] | outcome [10] | outcome [11] | outcome [12] | outcome [13] | outcome [14] | outcome [16] | outcome [17] | outcome [20]

COc1cc(=O)n2c(-c3ccccc3)csc2n1
active: inhibition [5] 39%
inactive: outcome [1] | outcome [2] | outcome [3] | outcome [4] | outcome [6] | outcome [7] | outcome [8] | outcome [9] | outcome [10] | outcome [11] | outcome [12] | outcome [13] | outcome [14] | outcome [15] | outcome [16] | outcome [17]

CCn1c(=O)c2cc(C(=O)N(C)c3cc(C)ccc3OC)sc2c2ccccc21
active: inhibition [5] 74%
inactive: outcome [1] | outcome [2] | outcome [3] | outcome [4] | outcome [6] | outcome [7] | outcome [8] | outcome [9] | outcome [10] | outcome [11] | outcome [12] | outcome [13] | outcome [14] | outcome [15] | outcome [16] | outcome [17]

CN(C)S(=O)(=O)N1CCC(CCCC2CCN(S(=O)(=O)N(C)C)CC2)CC1
active: potentiation [4] 11% | potentiation [15] 8.71% | activation [18] 228% | potentiation [19] 99.5% | potentiation [20] 288%
inactive: outcome [1] | outcome [2] | outcome [3] | outcome [5] | outcome [6] | outcome [7] | outcome [8] | outcome [9] | outcome [10] | outcome [11] | outcome [12] | outcome [13] | outcome [14] | outcome [16] | outcome [17]

CCCc1nc2oc3c(NCCCN(C)C)ncnc3c2c2c1CCCC2
inactive: outcome [1] | outcome [2] | outcome [3] | outcome [4] | outcome [5] | outcome [6] | outcome [7] | outcome [8] | outcome [9] | outcome [10] | outcome [11] | outcome [12] | outcome [13] | outcome [14] | outcome [15] | outcome [16] | outcome [17] | outcome [18] | outcome [19] | outcome [20]

O=C1C=CC(=O)N1CCNc1ncc(C(F)(F)F)cc1Cl
active: potentiation [19] 77.5%
inactive: outcome [1] | outcome [2] | outcome [3] | outcome [4] | outcome [5] | outcome [6] | outcome [7] | outcome [8] | outcome [9] | outcome [10] | outcome [11] | outcome [12] | outcome [13] | outcome [14] | outcome [15] | outcome [16] | outcome [17] | outcome [18] | outcome [20]

COc1ccc(CCN2C(=S)N(C)C(=O)C2CC(=O)Nc2ccc(F)cc2)cc1 (stereo not drawn)
inactive: outcome [1] | outcome [2] | outcome [3] | outcome [4] | outcome [5] | outcome [6] | outcome [7] | outcome [8] | outcome [9] | outcome [10] | outcome [11] | outcome [12] | outcome [13] | outcome [14] | outcome [15] | outcome [16] | outcome [17]

C=CCn1c(SCCN2CCCC2)nc2c([nH]c3ccccc32)c1=O
active: potentiation [3] 21%
inactive: outcome [1] | outcome [2] | outcome [4] | outcome [5] | outcome [6] | outcome [7] | outcome [8] | outcome [9] | outcome [10] | outcome [11] | outcome [12] | outcome [13] | outcome [14] | outcome [15] | outcome [16] | outcome [17]

O=C(NCCCN1CCOCC1)C1CCN(S(=O)(=O)c2c(Cl)cccc2Cl)CC1
inactive: outcome [1] | outcome [2] | outcome [3] | outcome [4] | outcome [5] | outcome [6] | outcome [7] | outcome [8] | outcome [9] | outcome [10] | outcome [11] | outcome [12] | outcome [13] | outcome [14] | outcome [15] | outcome [16] | outcome [17]

CC(C)(C)n1nnnc1C(c1ccc(Cl)cc1)N(Cc1cccnc1)Cc1ccco1 (stereo not drawn)
inactive: outcome [1] | outcome [2] | outcome [3] | outcome [4] | outcome [5] | outcome [6] | outcome [7] | outcome [8] | outcome [9] | outcome [10] | outcome [11] | outcome [12] | outcome [13] | outcome [14] | outcome [15] | outcome [16] | outcome [17]

O=C(Nc1nc(N2C(=O)c3ccccc3C2=O)n(-c2ccccc2)n1)c1ccc(Cl)cc1
inactive: outcome [1] | outcome [2] | outcome [3] | outcome [4] | outcome [5] | outcome [6] | outcome [7] | outcome [8] | outcome [9] | outcome [10] | outcome [11] | outcome [12] | outcome [13] | outcome [14] | outcome [15] | outcome [16] | outcome [17]
